Measurements taken from PubChem BioAssay AID1259374 (The Scripps Research Institute Molecular Screening Center, 2018).
The campaign covered roughly 650,000 compounds. About 5,900 (0.91%) were called active. No stated cut-off is given here; in the data, active means inhibition above about 50%; inactive means the rest. The entries come from a sample that favours actives as a whole.

Each compound was assayed against Microphthalmia-associated transcription factor (Homo sapiens) (UniProt O75030) (assay: MITF inhibitors, primary screen, biochemical, AlphaScreen, human (AID 1259374;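 further: 0% = vehicle wells with protein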)). Conditions: AlphaScreen MITF homodimerization, bead proximity signal; at 2.6 µM; stronger effect = higher value.
Sequence of Microphthalmia-associated transcription factor (Homo sapiens) (O75030 whole entry, looked up): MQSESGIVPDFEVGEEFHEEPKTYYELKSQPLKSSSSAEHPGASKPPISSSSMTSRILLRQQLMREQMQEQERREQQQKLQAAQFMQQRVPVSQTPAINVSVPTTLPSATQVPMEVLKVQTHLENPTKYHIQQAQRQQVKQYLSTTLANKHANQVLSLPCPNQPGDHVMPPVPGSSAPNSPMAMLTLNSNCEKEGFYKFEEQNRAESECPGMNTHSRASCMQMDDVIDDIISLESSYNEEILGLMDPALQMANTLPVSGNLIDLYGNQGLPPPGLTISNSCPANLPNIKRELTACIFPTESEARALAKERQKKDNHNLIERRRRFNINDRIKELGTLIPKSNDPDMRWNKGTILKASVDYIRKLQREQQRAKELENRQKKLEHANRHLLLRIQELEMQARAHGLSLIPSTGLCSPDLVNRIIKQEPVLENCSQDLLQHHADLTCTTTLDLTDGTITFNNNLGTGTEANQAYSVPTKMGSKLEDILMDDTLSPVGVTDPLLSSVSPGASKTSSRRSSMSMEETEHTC
In the case of `N#C/C(=C\c1ccc(-c2ccc(S(N)(=O)=O)cc2)o1)C(N)=O`, the inhibition is reported as 3.71% (inactive). `CC(=O)N(C)c1ccc(NC(=O)COc2cc(C)ccc2C)cc1` was tested, and the inhibition was -10.1% (inactive). `COc1ccc(O)c(/C=N/NC(=O)c2ccc(NC(C)=O)cc2)c1` was tested, and the inhibition was 17.1% (inactive). `COc1ccccc1N(CN1CCCC1=O)C(=O)c1cc(C)cc(C)c1` was tested, and the inhibition was 3.77% (inactive). With `O=C(Nc1cncc(-c2ccncc2)c1)C1COc2ccccc2O1` (stereo not drawn) the inhibition was 17.1% (inactive). In the case of `CN(C)c1ccc(C2/C(=C(/O)c3ccccc3)C(=O)C(=O)N2CCO)cc1` (stereo not drawn), the inhibition is reported as -0.75% (inactive). `CCOC(=O)c1ccc(-n2c(=S)sc3c2nc(SCC(=O)N2CCCC2)n2c4ccccc4nc32)cc1` was tested, and the inhibition was -3.4% (inactive). `CC(=O)C1=C(O)C(=O)N(CCCN(C)C)C1c1ccc(Br)cc1` (stereo not drawn) was tested, and the inhibition was 4.38% (inactive). For `CC(C)Oc1ccccc1/C=C(\C#N)C(=O)Nc1ccccc1`, the inhibition was -0.06% (inactive). For `Clc1ccccc1/C=N/Nc1nccnc1Cl`, the inhibition was -4.68% (inactive). With `NC(=O)C1CCCN(Cc2cccc(Cl)c2)C1` (stereo not drawn) the inhibition was 31.1% (inactive). For `O=C(Nc1cccc(Cl)c1N1CCN(Cc2ccco2)CC1)c1ccc(Br)o1`, the inhibition was -6.95% (inactive). For `N#CCN1C(=O)C(=O)/C(=C(/O)c2ccccc2)C1c1ccccn1` (stereo not drawn), the inhibition was 19.8% (inactive). `CCCC(C)C(=O)Nc1nc2c(s1)C(=O)CC(C)(C)C2` (stereo not drawn) was tested, and the inhibition was 6.86% (inactive). For `COc1ccc(C(=O)N/C(=C\c2cccc([N+](=O)[O-])c2)C(=O)NC(CC(C)C)C(=O)O)cc1` (stereo not drawn), the inhibition was -8.1% (inactive). In the case of `CCN(CC)S(=O)(=O)c1ccc(-c2csc(N3N=C(c4cccc([N+](=O)[O-])c4)CC3c3ccc(F)cc3)n2)cc1` (stereo not drawn), the inhibition is reported as 3.98% (inactive). For `O=C1CCCN1CCCNc1ccnc(Nc2nccc3ccccc23)n1`, the inhibition was -1.07% (inactive). `c1ccc(CSc2nc(C3CC3)nc3ccccc23)nc1` was tested, and the inhibition was -3.42% (inactive). For `C[C@@H](OCc1ccccc1)[C@@H]1NC(=O)[C@H]2CN(C(=O)Nc3cccc(F)c3)CCN2C1=O`, the inhibition was 75.3% (active). In the case of `COc1ccccc1NC1=C/C(=N/S(=O)(=O)c2ccc(F)cc2)c2ccccc2C1=O`, the inhibition is reported as 67.4% (active). For `O=C(CSc1nn2c(=O)c3ccccc3nc2s1)c1ccccc1`, the inhibition was 8.41% (inactive). With `Cc1nc2c(c(=O)[nH]1)C(c1ccc(Cl)c(Cl)c1)C(C#N)=C(N)O2` (stereo not drawn) the inhibition was 3.39% (inactive). For `CC(C)(C)c1ccc(OCCCCNCCO)cc1`, the inhibition was -8.77% (inactive). For `Cc1cccc(CN2CCC(N3CCN(C(=O)c4cccs4)CC3)CCC2=O)c1` (stereo not drawn), the inhibition was -6.77% (inactive). For `COc1ccc(CN2CCC(C(=O)N3CCN(Cc4ccccc4)CC3)CC2)cc1`, the inhibition was 52% (active). With `CC(C)n1c(N2CCOCC2)nc2c(Nc3ccc(Oc4ccccc4)cc3)ncnc21` the inhibition was 9.27% (inactive). In the case of `COc1cc(CN2CCC(N3CCC(C(=O)NCC4CCCO4)CC3)CC2)cc(OC)c1` (stereo not drawn), the inhibition is reported as 6.5% (inactive). In the case of `C=CCN1C(=O)/C(=C\c2cc(OC)c(O)c([N+](=O)[O-])c2)C(=O)NC1=S`, the inhibition is reported as 57.5% (active). `CCOc1ccc(CN2CCN(C(=O)c3cccc(Cl)c3)CC2)cc1` was tested, and the inhibition was 58.5% (active). For `CCCCC(=O)N1CCN(c2ccccc2OCC)CC1`, the inhibition was -2.97% (inactive). With `COc1cc(C(=O)N2CCCC2)c([N+](=O)[O-])cc1OC` the inhibition was 9.4% (inactive). In the case of `CCN(CC)c1ccc(C2C3=C(CC(C)(C)CC3=O)Nc3ccccc3N2C(=O)Cc2ccccc2)cc1` (stereo not drawn), the inhibition is reported as 2.82% (inactive). In the case of `COc1ccc(N2CCN(Cc3coc4ccc(Cl)cc4c3=O)CC2)cc1`, the inhibition is reported as 10.4% (inactive). With `CC(C)CO/N=C1\C[C@@H](O)[C@@H](O)[C@@H]2[C@@H]3C(=O)N(C[C@@H]4CCCO4)C(=O)[C@@H]3CC[C@@H]12` the inhibition was -23% (inactive). In the case of `Cc1cccc(OCCN2CCNCC2)c1C`, the inhibition is reported as 73.1% (active). For `CC1CN(C(=O)COC(=O)/C=C/c2ccco2)CC(C)O1` (stereo not drawn), the inhibition was 16.4% (inactive). For `O=C(CC(Nc1ccc2ccccc2c1)c1cccnc1)c1ccccc1` (stereo not drawn), the inhibition was 1.3% (inactive). For `CCOc1ccccc1N1CCN(Cc2cc(OC)c(O)c([N+](=O)[O-])c2)CC1`, the inhibition was 55.2% (active). For `O=S(=O)(c1ccc(Br)c2ccccc12)N1CCN(Cc2ccccc2)CC1`, the inhibition was 7.47% (inactive). With `C/C(=N\NC(=O)CCCc1cc2ccccc2[nH]1)c1ccncc1` the inhibition was 12.8% (inactive). `O=C(CN(Cc1ccccc1)S(=O)(=O)c1ccc(F)cc1)NCCc1ccccc1` was tested, and the inhibition was -7.64% (inactive). `CCS(=O)(=O)N1CCC(N2CC(C)CC(C)C2)CC1` (stereo not drawn) was tested, and the inhibition was 31.2% (inactive). For `O=C(Cn1cncn1)NCCCOc1cccc(CN2CCCCCCC2)c1`, the inhibition was -3.47% (inactive). `COC(=O)c1ccccc1NC(=O)c1cc2c(=O)oc3ccccc3c2s1` was tested, and the inhibition was -9.64% (inactive). For `c1cc2c(cc1CNc1nc(Nc3ccc(N4CCOCC4)cc3)c3ncn(C4CCCCC4)c3n1)OCO2`, the inhibition was 53.1% (active). For `NC(=O)COC(=O)/C=C/c1ccc(I)o1`, the inhibition was 52.1% (active). In the case of `CCN(CC)c1ccc(NC(=O)CCc2nnc3ccc(N4CCCCC4)nn23)c(C)c1`, the inhibition is reported as 15.7% (inactive). For `COc1cc(CN2CCC(O)CC2)ccc1OCc1ccccc1`, the inhibition was -15% (inactive). `Cc1ccc(CN2CCN(Cc3ccncc3)CC2)cc1` was tested, and the inhibition was 77.5% (active). In the case of `COc1ccc2c(c1)CC(C(=O)Nc1ccc(-c3ccncc3)cc1Oc1ccccc1)CO2` (stereo not drawn), the inhibition is reported as 12.9% (inactive). `Cc1nnc(SCC(=O)N2c3ccccc3Sc3ccccc32)nc1C` was tested, and the inhibition was -1.53% (inactive). With `c1ccc(-c2ccc(OCCCNCCN3CCOCC3)cc2)cc1` the inhibition was -7.58% (inactive). With `O=C(c1ccc(-n2c(=S)[nH]c3ccccc3c2=O)cc1)N1CCN(C2CCCCC2)CC1` the inhibition was 6.86% (inactive). With `COC(=O)c1ccc(NC(=O)/C(=C\c2ccco2)NC(=O)c2ccccc2Cl)cc1` the inhibition was -0.56% (inactive). For `CCOc1cc(/C=C2\NC(=S)NC2=O)cc(Br)c1OC`, the inhibition was 19.5% (inactive). `O=C(Nc1ccc(N2CCC(NCc3ccc4c(c3)OCO4)CC2)cc1)C1CCCC1` was tested, and the inhibition was -10.3% (inactive). For `CN(C)CCNC(=O)c1ccc(-c2cnc3c(NCc4ccc(F)cc4)nccn23)cc1`, the inhibition was -23.3% (inactive). In the case of `COc1ccc(C2=NNc3cccc4c(OC)ccc2c34)cc1OC`, the inhibition is reported as 51.8% (active).
